Sampled rows, rich in hits. Any-hit rate of the full collection: about 19%.
DT40 TDP1 CPT = DT40-hTDP1 cell growth loss with CPT; chicken DT40 Tdp1-/-;hTDP1 cells + 20 nM CPT, ATP luminescence, 48 h; Potency, µM (series often up to 46.2 µM), for inactives: top-dose activity change, negative = growth inhibition, actives largely listed as inhibitors; hit rate 12% among 420,000; note: nearly all actives have a fitted effect of over 55% in size
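Chicken DT40 Tdp1-/- cells complemented with human TDP1, 400 cells/well, exposed to compounds plus 20 nM camptothecin for at least 48 h at 37 C; viability read as ATP content by CellTiter-Glo luminescence.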
DT40 TDP1 no CPT = qHTS for Inhibitors of human tyrosyl-DNA phosphodiesterase 1 (TDP1): qHTS in cells in absence of CPT; hit rate 15% among 420,000; Potency, µM (doses to about 46.2 µM), inactives show at the highest dose activity change, negative = growth inhibition, usual class: inhibitors; DT40 Tdp1-/- hTDP1 cells, no CPT, ATP luminescence, 48 h; note: nearly all actives have a fitted effect of over 55% in size
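Stably hTDP1-transfected Tdp1-null chicken DT40 cells were treated with library compounds minus camptothecin and grown for at least 48 hr at 37 °C, after which cellular ATP was quantified by luminescence.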
KB-V1 MDR tox = KB-V1 MDR subline cytotoxicity. hit rate 3.4% among 400,000. KB-V1 MDR cells viability, CellTiter-Glo, 72 h. Potency, µM (top dose mostly 46.1 µM), usual class: cytotoxic; note: nearly all actives have a fitted effect of over 60% in size
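KB-V1 MDR subline cells in DMEM (phenol-red free, 10% FBS) exposed to compounds in qHTS concentration series for 72 h at 37 degrees C. Viability read by CellTiter-Glo luminescence; concentration-effect curves fitted after normalization and correction.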
HT1080 IDH1KD tx = kills HT-1080 cells with IDH1 knockdown; HT-1080 IDH1 knockdown viability, ATP luminescence, 48 h; Potency, µM (top dose mostly 46.1 µM), without a hit: at the top dose activity, negative = toxicity, usual class: cytotoxic; hit rate 2% among 360,000; AID 686971;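 note: 0% = DMSO wells and -100% = cell-free medium wells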
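Knockdown cells (IDH1KD HT-1080) received compounds 2 h after plating at 750 cells/well and were kept 48 h at 37 °C in 5% FBS RPMI. A CellTiter-Glo luminescence read gave % activity for curve fitting.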
KB-3-1 cytotox = KB-3-1 parental cell cytotoxicity; KB-3-1 viability, CellTiter-Glo ATP luminescence, 72 h; Potency, µM (highest dose often 46.1 µM), usual class: cytotoxic; hit rate 1.4% among 400,000; AID 1347075; note: nearly all actives have a fitted effect of over 60% in size
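Cytotoxicity in the drug-sensitive parental line KB-3-1 was scored as loss of CellTiter-Glo luminescence following 72 h incubation with compound. Values come from curve fitting of normalized concentration-response data.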
HT1080NT lethal = kills 2HG-producing HT-1080-NT fibrosarcoma cells; HT-1080-NT fibrosarcoma viability, CellTiter-Glo ATP luminescence, 48 h; Potency, µM (top dose mostly 46.1 µM), for inactives: top-dose activity, negative = less viability, usual class: cytotoxic; hit rate 1.6% among 360,000;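 note: NT is the 2HG producing partner of a matched IDH1 knockdown line; 0% = DMSO-treated cells and -100% = media-only wells without cells; nearly all actives have a fitted effect of over 55% in size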
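Compounds were tested in concentration-response format on HT-1080-NT cells for 48 hours at 37 degrees C. Cell viability came from CellTiter-Glo luminescence; curves were classified by r2, response magnitude and activity.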
An asterisk follows results filed as active; i = inactive; ? = inconclusive; . = no result shown; [ ] = another dose, or the depositor's remark. Calls come from the whole dose curve; as a rule, active = well fitted curve in the direction sought with a large enough effect; inconclusive = small, poorly fitted or top-dose-only effect, or another doubt; inactive = no such curve, though single readings can be large; an effect the other way counts as inactive or inconclusive. Unless noted, % is set by controls: 0 for no effect and ±100 for the full control effect; potency is the fitted concentration of half-maximal effect.

SMILES	DT40 TDP1 CPT	DT40 TDP1 no CPT	KB-V1 MDR tox	HT1080 IDH1KD tx	KB-3-1 cytotox	HT1080NT lethal
CCCc1cc(C(=O)N2CCN(S(=O)(=O)c3ccc(OC)c(OC)c3)CC2)cs1	?	?	5.2µM*	-28%	i	-16%
O=C(OCC(=O)N(CCc1ccccc1)Cc1ccccc1)c1ccccc1NCCO	?	?	i	-16%	i	-20%
CO[C@H]1[C@H](NC(=O)c2ccco2)c2ccccc2C12CCN(Cc1cnc(N(C)C)s1)CC2	4%[9.04 µM]	-13%	.	.	.	.
COc1ccc(N2CCN(c3oc(/C=C/c4cc(OC)c(OC)c(OC)c4)nc3C#N)CC2)cc1	2.9µM*	3.7µM*	.	.	.	.
COc1ccc(OC)c(NC(=O)CCc2c(C)nn(-c3ccc(N4CCCC4)nn3)c2C)c1	21µM*	15µM*	.	.	.	.
Cc1ccc(/C=N/NS(=O)(=O)c2ccccc2)o1	-15%	-23%	i	-2%	i	-2%
COc1ccc(NC(=O)CN2CCN(CC(=O)Nc3ccccc3OC)CC2)c(OC)c1	-4%	-8%	i	8%	i	9%
COc1ccc(C(=O)NCC(=O)OCC(=O)c2cccc3ccccc23)cc1	?	-4%	i	.	?	.
O=C(NC1CCCCC1)N1CCN(CCc2ccccc2)CC1	-1%	-12%	18µM*	4%	i	5%
O=C(Nc1cc(Cl)cc2c1-c1ccc(Cl)cc1C2O)C(Cl)Cl (centres undefined)	23µM*	?	18µM*	-26%	?	-12%
CCOCCCNC(=O)c1ccc2c(=O)n(CCc3ccc(OC)c(OC)c3)c(=O)[nH]c2c1	6.5µM*	4.1µM*	i	.	i	.
CCC(=O)OCC(=O)[C@@]1(OC(=O)CC)[C@@H](C)C[C@H]2[C@@H]3CCC4=CC(=O)C=C[C@]4(C)[C@@]3(Cl)[C@@H](O)C[C@@]21C	24µM*	16µM*	?	-19%	i	?
CCOc1ccc(OCc2ccc(C(=O)N3N=C(C(F)F)CC3(O)C(F)F)o2)cc1 (centres undefined)	?	?	16µM*	?	i	?
Fc1ccc(C(Nc2ccccc2Cl)c2nnc(-c3ccccc3Cl)o2)cc1 (centres undefined)	?	21µM*	i	.	i	.
C=CCc1cccc(/C=N/NC(=O)C(C)Nc2ccc(C)cc2)c1O (centres undefined)	16µM*	8.2µM*	21µM*	?	?	-24%
COC(=O)c1ccc(NC(=O)CCc2c(C)nn(-c3ccc(N4CCCCC4)nn3)c2C)cc1	23µM*	?	.	.	.	.
CCCCCCN1C[C@@H](O)[C@H](n2cc(C3CC3)nn2)C[C@@H]1c1ccc(OC)cc1	?	?	i	3%	i	-1%
O=C1NC[C@H](CCCCN2C[C@H](Cc3ccccc3)N(CCc3ccc(O)cc3)C(=O)C2=O)N(CCC2CCCCC2)C1=O	?	?	i	-22%	i	-26%
N#C/C(=C/c1ccccc1OCc1ccc(F)cc1)c1ccc(C(=O)O)cc1	-9%	11%	?	-1%	i	0%
COc1ccc2c(c1)c1c(c(=O)n(-c3ccc(C)cc3)c(=O)n1CC(=O)N1CCCC1)n2C	16µM*	21µM*	.	.	.	.
CC1(C)O[C@@H]2[C@H](O1)[C@@H](COS(=O)(=O)O)O[C@H]2n1c(=S)[nH]c2c(=O)[nH]c(N)nc21	2%	-7%	i	8%	i	?
Cc1ccc(Cn2cc(C(=O)c3ccc4c(c3)OCO4)c(=O)c3cc(C)ccc32)cc1	?	23µM*	i	.	i	.
Cc1ccc(NC(=O)CN2C(=O)c3ccccc3Sc3ccc(C(=O)N4CCOCC4)cc32)c(Cl)c1	-14%	?	.	.	.	.
CCc1nc2c(OCc3ccc(Cl)cc3)cccn2c1N(C=O)Cc1ccccc1	?	23µM*	i	?	?	23µM*
O=C(CSc1nc2ccccc2n1Cc1cccc(F)c1)N1CCN(c2ccc(F)cc2)CC1	?	?	i	.	i	.
SMILES	DT40 TDP1 CPT	DT40 TDP1 no CPT	KB-V1 MDR tox	HT1080 IDH1KD tx	KB-3-1 cytotox	HT1080NT lethal
CC1CC(C)(C)NC(=S)N1CCCC(=O)Nc1ccc(F)cc1 (centres undefined)	-26%	18µM*	?	6%	i	15%
CCOc1ccc(S(=O)(=O)N2CCN(CN3C(=O)CC4(CCCC4)C3=O)CC2)cc1	-21%	19%	i	-1%	i	0%
COc1ccc(CNC(=O)CCn2c(=O)c3cccn3c3ccc(F)cc32)cc1OC	-46%	?	.	.	.	.
CCOc1ccc(C(=S)NC2CCCCC2)cc1OC	?	?	16µM*	0%	i	4%
COc1ccc2c(c1)c1c(c(=O)n(-c3cccc(Cl)c3)c(=O)n1CC(=O)N1CCCC1)n2C	23µM*	?	?	.	i	.
CC1Oc2ccccc2N(CC(=O)N2CCCCC2)C1=O (centres undefined)	15%	-15%	i	10%	i	-3%
COc1cc(NC(=O)Cn2nc(C(F)(F)F)c3c2CCCC3)cc(OC)c1OC	23µM*	10µM*	i	-21%	?	-9%
O=C(Oc1ccc(OC(=O)c2ccco2)c(S(=O)(=O)c2ccc(Cl)cc2)c1)c1ccco1	-22%	16µM*	?	-1%	i	-6%
Cc1ccc2[nH]c(=O)c(CN(Cc3ccccc3)Cc3nnnn3Cc3ccco3)cc2c1	8.9µM*	?	i	.	i	.
Cc1cccc(N2CCN(C(C(=O)NCc3ccccc3)c3ccc(C(F)(F)F)cc3)CC2)c1C (centres undefined)	?	?	i	9%	i	11%
CCOC(=O)c1ccc(NC(=O)c2ccccc2[N+](=O)[O-])cc1	-7%	18µM*	i	-8%	i	-1%
CCOC(=O)Cc1nnc2c(Nc3ccccc3F)nc3nonc3n12	23µM*	23µM*	i	?	?	?
COc1ccccc1NC(=O)Cn1c(=O)n(-c2cccc(C(C)=O)c2)c(=O)c2c3c(sc21)CN(C(C)=O)CC3	3%	3%	i	.	i	.
C[C@H](CO)N1C[C@H](C)[C@H](CN(C)Cc2cccc(F)c2)Oc2ncc(Br)cc2C1=O	-5%	-12%	?	-11%	i	-5%
Cc1ccc(C)c(-c2csc(NC(=O)c3c(C)noc3C)n2)c1	?	?	?	-4%	i	2%
CCOc1ccccc1NS(=O)(=O)c1ccc2c(c1)CC(C)N2C(=O)C1CCC1 (centres undefined)	23µM*	15µM*	?	.	?	.

Screens: PubChem BioAssay, National Center for Advancing Translational Sciences (NCATS)
